Where “and” joins values, the source holds several entries; their conditions need not be identical. Identical values can stand only once. Compounds without any hit were thinned out: in the full panel of roughly 79,000, 15% have a hit. No stated cut-off is given here; in the data, active means growth inhibition above about 70%; inactive means the rest.
Legend:
[1] = NCI Yeast Anticancer Drug Screen. Data for the rad50 strain (AID 155);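 further: 0% = growth of vehicle-only cultures of the same strain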; conditions: S. cerevisiae rad50 strain growth inhibition, hits give high values; at 50.0 µM unless noted
Summary of the method: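 Cells are treated with compound, grown, and their growth is then scored against vehicle-only cultures of the same repair-deficient yeast strain.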

[2] = NCI Yeast Anticancer Drug Screen. Data for the mec2-1 strain (AID 157); conditions: S. cerevisiae mec2-1 strain, hits give high values; at 50.0 µM unless noted
Summary of the method: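 Readout is yeast growth inhibition, normalised to vehicle-treated controls, in the mec2-1 strain exposed to compound.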

[3] = NCI Yeast Anticancer Drug Screen. Data for the sgs1 mgt1 strain (AID 161);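 further: 0% = growth of cultures given vehicle only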; conditions: S. cerevisiae sgs1 mgt1 strain, hits give high values; at 50.0 µM unless noted
Summary of the method: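 Compounds are added to genetically altered yeast, and growth is compared with cultures given vehicle alone to give percent inhibition.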

[4] = NCI Yeast Anticancer Drug Screen. Data for the cln2 rad14 strain (AID 165);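 further: 0% = growth equal to vehicle treated cultures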; conditions: S. cerevisiae cln2 rad14 strain, hits give high values; at 50.0 µM unless noted
Summary of the method: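 Relative to vehicle controls, growth inhibition of compound-treated cln2 rad14 yeast was recorded.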

[5] = NCI Yeast Anticancer Drug Screen. Data for the bub3 strain (AID 167); conditions: S. cerevisiae bub3 mutant strain, hits give high values; at 50.0 µM unless noted
Summary of the method: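 Part of a panel of yeast mutants defective in DNA damage repair or cell cycle regulation. Each strain is grown with compound, and inhibition is calculated relative to solvent-treated cultures.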

[6] = NCI Yeast Anticancer Drug Screen. Data for the mlh1 rad18 strain (AID 175); conditions: S. cerevisiae mlh1 rad18 strain growth inhibition, hits give high values; at 50.0 µM unless noted
Summary of the method: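 Test agents were incubated with a yeast strain of defined genotype (DNA damage repair defect). Inhibition of growth was derived by comparison with vehicle-exposed cultures.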

Measured: growth inhibition

OC(c1ccc(OCc2ccccc2)cc1)c1ccccn1 (configuration not stated)
inactive: [1] -1.15% | [2] -0.65% | [3] -4.45% | [4] -16.4% | [5] -5.7% | [6] -0.3%

C=C1C(=O)O[C@@H]2C[C@@]3(C)[C@H](O)CCC(=C)[C@@H]3C[C@H]12
inactive: [1] -4.65% | [2] 25.1% | [3] 3.95% | [4] 17.1% | [5] 19.6% | [6] 5.5%

CC1OC(O)C(O)C(O)C1O (configuration not stated)
inactive: [1] -19.3% and 13.9% | [2] -11.7% and 6.25% | [3] -43.6% and 31% | [4] -65.2% and 34.1% | [5] -39.3% and 27.2% | [6] -28.6% and 25.6%

COc1ccccc1NC(=O)C1=C(C)NC(C)=C(C(=O)Nc2ccccc2OC)C1c1ccccc1F
inactive: [1] 32% | [2] 5.35% | [3] 17.1% | [4] 16% | [5] -1.05% | [6] 15.7%

S=c1nc[nH]c2[nH]cc(Br)c12
inactive: [1] 11.6% | [2] -6.55% | [3] 2.5% | [4] -4.7% | [5] 3.75% | [6] 11.8%

O=S1(=O)c2ccccc2Nc2cc3ccccc3cc21
inactive: [1] 6.75% | [2] 2.4% | [3] 0.85% | [4] -11.5% | [5] -2.55% | [6] 6.25%

CN(C)Cc1ccccc1
inactive: [1] 28.8% | [2] 15.8% | [3] 14.8% | [4] -58% | [5] 11.1% | [6] 17.6%

CCC(CC)C(=O)OC1CCCCC1
inactive: [1] 9.9% | [2] 5.25% | [3] 13.8% | [4] -7.8% | [5] 4.8% | [6] 5.35%

CSc1cc(Cl)c(C(=O)Nc2ccccc2)cc1S(=O)(=O)n1cc[nH]c1=O
inactive: [1] 0.2% | [2] -10.6% | [3] -6.35% | [4] -8.95% | [5] -1.35% | [6] 8.05%

CC(=O)NC(C(=O)O)C(C)C (configuration not stated)
inactive: [1] 6.4% | [2] -0.75% | [3] -4.55% | [4] -4.2% | [5] 0.85% | [6] 6.7%

CCCCCCC(=O)C/C(CCC(=O)N(Cc1ccccc1)Cc1ccccc1)=N\Nc1ccc([N+](=O)[O-])cc1[N+](=O)[O-]
inactive: [1] 12.8% | [2] 16.1% | [3] -13.3% | [4] 27.4% | [5] -11.4% | [6] -20.5%

CC(=O)N(C(=O)CC(=O)NNCc1ccccc1Cl)c1ccc(Cl)cc1
inactive: [1] -11.4% | [2] -14.2% | [3] -19.6% | [4] -11.4% | [5] -17% | [6] 6.3%

CNC(=O)N(C)Cc1ccccc1
inactive: [1] 12.7% | [2] -12.8% | [3] 2.75% | [4] -98.7% | [5] -13.6% | [6] -11.2%

CCCCOC(=O)COCC(=O)OC(C)C(=O)OCCCC (configuration not stated)
inactive: [1] -20.9% | [2] 13.1% | [3] 6.55% | [4] -22.1% | [5] 20% | [6] 4.1%

Cc1cc(OCC(=O)O)cc(C)c1C
inactive: [1] 1% | [2] -8.5% | [3] -15.1% | [4] -18.6% | [5] -4.55% | [6] -1.45%

CC1=CP(=O)(c2ccccc2)CC1 (configuration not stated) (tested in a mixture with another compound)
inactive: [1] -12.2% | [2] -9.2% | [3] 6.2% | [4] -9.85% | [5] -10.4% | [6] 1.2%

C#CC(=O)CCC
inactive: [1] 26.6% | [2] -5.8% | [3] -4.7% | [4] -1.1% | [5] 32.5% | [6] 15.6%

CCOC(=O)N1CCN(C(=O)CC(C)=O)CC1
inactive: [1] 2.35% | [2] -32.5% | [3] -0.15% | [4] 19.1% | [5] 4.45% | [6] 16.6%

O=C1C2C(c3ccccc3)NC(c3ccccc3)C1C(c1ccccc1)NC2c1ccccc1 (configuration not stated)
inactive: [1] -13.4% | [2] -8.5% | [3] -35.6% | [4] -18.1% | [5] -65% | [6] 0.9%

CC1=CSC2=NCCCCN12
inactive: [1] -9.5% | [2] 2.3% | [3] 13.3% | [4] 8.55% | [5] 18.2% | [6] 16.1%

Cn1cc(Cc2ccccc2)c(=O)[nH]c1=O
inactive: [1] 6.25% | [2] -4.4% | [3] 2.05% | [4] -34.6% | [5] -4.85% | [6] 7.6%

Cc1ccc(S(=O)(=O)c2c3[nH]c4ccccc4nc3n3c2nc2ccccc23)cc1
inactive: [1] -14.2% | [2] -45.5% | [3] -19.2% | [4] -87.3% | [5] -26.8% | [6] -14.3%

Cc1nn2c(nnn2CCO)c1-c1ccccc1
inactive: [1] 10.7% | [2] -5.65% | [3] -15% | [4] -10.6% | [5] -25.4% | [6] 15.8%

COc1cc(CC(=O)C(=O)O)ccc1O
inactive: [1] 0.85% | [2] -2.95% | [3] 4.35% | [4] -14.7% | [5] 2.2% | [6] -1.95%

Nc1ncnc2c1c(-c1nnc(-c3ccccc3)c(-c3ccccc3)n1)cn2C1OC(CO)C(O)C1O (configuration not stated)
inactive: [1] 44.1% | [2] -2.8% | [3] 38% | [4] -13.3% | [5] -4.25% | [6] 9.9%

CCc1ccc2c(c1)CCCC2(C)C
inactive: [1] -2.5% | [2] -10.2% | [3] 2.25% | [4] -8.3% | [5] 0.3% | [6] -0.05%

CNC(=S)C#N
inactive: [1] -21.8% | [2] -14.4% | [3] -15.3% | [4] 11.9% | [5] -13% | [6] 0.1%

O=c1[nH]c(=O)n(C2CC(O)C(CO)O2)cc1OCCCc1ccccc1 (configuration not stated)
inactive: [1] -27.8% | [2] 0.75% | [3] 12.2% | [4] 13.8% | [5] -0.5% | [6] -3.2%

O=C1C(N2CCCCC2)=C(c2ccccc2)c2ccccc21
inactive: [1] 5.1% | [2] 7.5% | [3] -3.6% | [4] -28.9% | [5] 17.1% | [6] -10.2%

CC1CC(C)(O)C2C3(C)CCCC2(COC3=O)C12CCC1(CCOC1=O)O2 (configuration not stated)
inactive: [1] 0.9% | [2] -23.5% | [3] 25.3% | [4] 3.8% | [5] -0.6% | [6] 2.9%

C/C(CC1=CCCCC1)=N\NC(N)=O
inactive: [1] -18.4% | [2] -17.9% | [3] -20.9% | [4] -27.9% | [5] -4.65% | [6] -12.7%

COc1cc(C(=O)O)cc(I)c1OC
inactive: [1] -3.3% | [2] 25.1% | [3] 3.95% | [4] -15.4% | [5] -4.55% | [6] -8.95%

COC1OC(COC(=O)NCCCCC(=O)C(F)(F)F)C(O)C(O)C1O (configuration not stated)
inactive: [1] 3.6% | [2] 22.6% | [3] -0.5% | [4] 29.9% | [5] 28.2% | [6] 11.6%

Cc1nn(C(C)C(=O)N(C)C)c(Br)c1Br (configuration not stated)
inactive: [1] 2.05% | [2] 4.7% | [3] 0.75% | [4] -30.4% | [5] -25.7% | [6] 3.15%

O=C1c2scc(-c3ccc(F)cc3)c2-n2cccc21
inactive: [1] 7.8% | [2] 12.5% | [3] 7.6% | [4] 3.7% | [5] 8.65% | [6] 24.1%

Clc1ccc(-c2c(C3=NCCCN3)nnn2-c2ccc(Cl)cc2)cc1
inactive: [1] -16.6% | [2] -17.9% | [3] -10.9% | [4] 11.7% | [5] -3.6% | [6] -25.7%

O=C1OC(C(O)C(O)CO)C(O)=C1O (configuration not stated)
inactive: [1] 16.8% and 0.95% | [2] 3.7% and 13.8% | [3] -11.3% and -13.8% | [4] 4.25% and -8.15% | [5] 2.75% and -8.6% | [6] 19.7% and 6.2%

CC(C)OC(=O)Oc1cccc(OC(=O)OC(C)C)c1
inactive: [1] 3.15% | [2] -28.8% | [3] 2.15% | [4] 6.95% | [5] 8.5% | [6] 9.3%

CCN1CCC(S(=O)(=O)CCS(=O)(=O)C2CCN(CC)C2)C1 (configuration not stated)
inactive: [1] -6.3% | [2] 0.55% | [3] 11.7% | [4] 3.6% | [5] 17.3% | [6] 2.05%

CCCCOC(=O)/C=C/C(=O)OCCCC
inactive: [1] -34.6% | [2] 9.6% | [3] 8.85% | [4] 4% | [5] -0.45% | [6] 43.9%

CCCCCCCc1nc(CCCCCCC)nc(CCCCCCC)n1
inactive: [1] 1.05% | [2] 12.9% | [3] 6% | [4] -15.1% | [5] 19.8% | [6] 12.6%

OC1(C2(O)CCCC2)CCCC1
inactive: [1] 14.1% | [2] 8.4% | [3] 22% | [4] 6.75% | [5] 18% | [6] 12.8%

From PubChem BioAssay (NCI)
